Screens deposited in PubChem BioAssay by National Center for Advancing Translational Sciences (NCATS).
SKOV3 invasion: Primary qHTS assay for Inhibitors of ovarian cancer metastasis using an organotypic tumor microenvironment (TME) model; SKOV3ip1-GFP adhesion/invasion on 3D omental model, fluorescence; Potency, µM (highest dose often 45.8 µM), actives largely listed as inhibitors; actives 0.1% (n = 46,000); note: nearly all actives have a fitted effect of over 65% in size
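Primary human omental fibroblast/mesothelial 3D culture pre-formed 48 h. SKOV3ip1-GFP cells added with compounds (0.36-46 umol/L), incubated 2 h RT/16 h 37 C, fixed; GFP cells quantified at 488/509 nm.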
HTT prom inh: Primary qHTS for Identification of Small Molecule Inhibitors of Huntingtin Promoter Activity; HEK293 HTT promoter firefly luciferase reporter, 24 h; Potency, µM (doses to about 57.5 µM), most hits filed as inhibitors; actives 0.93% (n = 48,000); AID 1508623, 2021; note: nearly all actives have a fitted effect of over 50% in size
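HEK293 luciferase promoter-reporter cells (2,500/well) plated 24 h, then compounds added at up to 57.5 uM final for 24 h at 37 °C. Firefly luminescence by Dual-Glo, normalized to vehicle (0%) and zero RLU (-100%).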
DRV1 agonist: qHTS for Agonists of Human Resolvin D1 Receptor DRV1; actives 2.5% (n = 48,000); CHO-K1 GPR32 beta-arrestin PathHunter luminescence, 90 min; zero percent set by DMSO-only wells; activation, % at 76.9 µM; Probable G-protein coupled receptor 32 (Homo sapiens), O75388;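 active = activation of at least 60% and not above a set upper limit, about 1 call in 100 departs from these limits; inconclusive = activation of 40% to 60%, or above that upper limit; inactive = activation under 40%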
Target sequence (O75388 whole entry, looked up): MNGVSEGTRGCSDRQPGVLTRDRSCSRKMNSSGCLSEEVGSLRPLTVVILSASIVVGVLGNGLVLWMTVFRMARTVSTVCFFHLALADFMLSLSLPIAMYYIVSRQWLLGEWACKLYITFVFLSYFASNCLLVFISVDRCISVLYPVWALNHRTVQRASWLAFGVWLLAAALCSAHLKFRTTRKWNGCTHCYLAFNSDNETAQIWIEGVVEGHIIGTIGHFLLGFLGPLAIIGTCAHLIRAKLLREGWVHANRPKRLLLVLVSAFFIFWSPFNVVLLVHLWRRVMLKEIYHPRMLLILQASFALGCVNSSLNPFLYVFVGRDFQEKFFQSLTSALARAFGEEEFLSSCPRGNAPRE
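Step 1: seed CHO-K1 GPR32 beta-arrestin cells, 2,500/well, overnight at 37 °C. Step 2: add compounds, 90 min at 37 °C. Step 3: detection reagent, 1 h ambient, then luminescence.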
HTT-AS promoter: Primary qHTS for Identification of Small Molecule Activators of Huntingtin-Antisense Promoter Activity. HEK293 HTT-AS promoter firefly luciferase reporter, 24 h; response scale: percent change from vehicle, -100% = no light. Potency, µM (series often up to 57.5 µM), usual class: activators. actives 0.24% (n = 48,000). AID 1508624, 2021; note: nearly all actives have a fitted effect of over 55% in size
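Firefly luciferase readout (Dual-Glo, 10 min RT) after 24 h, 37 °C compound exposure (final up to 57.5 uM) of HEK293 reporter cells cultured 24 h beforehand; PTC124 at 50 uM final as control inhibitor; activity scaled vehicle 0%, zero RLU -100%.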
NTMT1 inhibitor: Primary qHTS for Inhibitors of N-terminal methyltransferase 1 (NTMT1): MTaseGlo Assay; NTMT1 MTase-Glo SAH luminescence, purified enzyme; Potency, µM (highest dose often 114 µM), most hits filed as inhibitors; actives 2.5% (n = 59,000); AID 1645870, 2021; note: nearly all actives have a fitted effect of over 65% in size
Target sequence (Q9BV86 whole entry, looked up): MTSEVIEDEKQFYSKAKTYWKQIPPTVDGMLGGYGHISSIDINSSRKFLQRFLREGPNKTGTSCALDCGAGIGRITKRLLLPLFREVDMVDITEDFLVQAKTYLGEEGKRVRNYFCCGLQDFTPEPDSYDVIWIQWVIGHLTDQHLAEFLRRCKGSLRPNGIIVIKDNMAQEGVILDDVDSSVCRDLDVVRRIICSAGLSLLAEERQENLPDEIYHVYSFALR
Each line names hits and unclear results; the compound was inactive in the other large screens; ! = a repeat was not active. Hits are enriched below; roughly 4.5% of the tested compounds scored in any of these assays. Unless noted, calls come from the whole dose curve; as a rule, active = well fitted curve in the direction sought with a large enough effect; inconclusive = small, poorly fitted or top-dose-only effect, or another doubt; inactive = no such curve, though single readings can be large; an effect the other way counts as inactive or inconclusive.

COc1cccc2c1cc1c(=O)n(CC(=O)N3CCCCC3)nc(C)n12	NTMT1 inhibitor inconclusive
Cc1ccc(F)c(NC(=O)Nc2ccc3snnc3c2)c1	DRV1 agonist 68
COc1cccc(C(=O)Nc2nc3nc(C)c(C)c(=O)n3[nH]2)c1	none
O=C1c2c(O)ccc(O)c2C(=O)c2c(NCCNCCO)ccc(NCCNCCO)c21	SKOV3 invasion inconclusive, HTT prom inh inconclusive, NTMT1 inhibitor 28µM!
O=C(NCC(c1ccccc1)c1ccccc1)c1nn(-c2ccccc2F)nc1CO	HTT prom inh 3.98µM, NTMT1 inhibitor inconclusive
O=C1NC(=O)C(=Cc2ccc(-c3ccc(F)cc3O)o2)S1	HTT-AS promoter inconclusive, NTMT1 inhibitor 24µM (no result: DRV1 agonist)
Cc1ccccc1Cn1c(SCc2ccc(C(=O)N3CCCCC3)cc2)nc2ccncc21	HTT prom inh inconclusive, NTMT1 inhibitor inconclusive
CCOC(=O)c1c(-c2ccc(C)o2)csc1NC(=O)CSc1nnnn1-c1ccccc1	NTMT1 inhibitor 3.5µM (no result: SKOV3 invasion, HTT prom inh, DRV1 agonist, HTT-AS promoter)
COc1ccc(/C=C/c2nc(C#N)c(NCCc3ccc(OC)c(OC)c3)o2)cc1OC	none
Cc1ccc(-n2nc3c(=O)n(C(C)C(=O)NCc4ccccc4C)nc(C)c3c2C)cc1 (stereo not given)	HTT prom inh inconclusive, NTMT1 inhibitor inconclusive
CCOc1ccc(NS(=O)(=O)c2ccc3nc(-c4ccccc4)[nH]c3c2)cc1	DRV1 agonist inconclusive
Cc1nc2sccn2c(=O)c1S(=O)(=O)Nc1ccc(N2CCOCC2)cc1	none
c1cc2c3c(cccc3c1)NC(c1ccc3c(c1)OCO3)N2	none (no result: SKOV3 invasion, HTT prom inh, DRV1 agonist, HTT-AS promoter)
COc1ccc(Nc2cc(C(=O)NCc3ccccc3)c3ccccc3n2)c(OC)c1	none
CCC(C(=O)NCCc1ccc(SC)cc1)n1nc(C)c2c(C)n(-c3ccc(C)cc3)nc2c1=O (stereo not given)	HTT prom inh 35µM
COc1ccc(CCN2CCC(CNC(=O)c3cnn(-c4cccc(Cl)c4)c3C3CCN(C(=O)OC(C)(C)C)CC3)CC2)cc1	SKOV3 invasion inconclusive, NTMT1 inhibitor 79µM
CCOc1ccc(C(=O)Nc2onc3c2CCCC3)cc1	HTT-AS promoter inconclusive, NTMT1 inhibitor inconclusive
Cc1cc(NC(=O)N(C)CCc2c(C)nn(C)c2C)ccc1Br	DRV1 agonist 65
O=C(O)C(O)Cc1ccc(O)c(O)c1 (stereo not given)	NTMT1 inhibitor 89µM! (no result: DRV1 agonist)
COc1ccccc1OC(C)C(=O)N1CCC(c2nc3ccccc3s2)CC1 (stereo not given)	HTT prom inh inconclusive, DRV1 agonist 85
O=c1[nH]nc(Sc2ncc([N+](=O)[O-])s2)n1-c1ccc2c(c1)OCCO2	SKOV3 invasion 15µM, HTT prom inh inconclusive, NTMT1 inhibitor 4.3µM! (no result: DRV1 agonist)
COc1ccccc1CNC(=O)c1ccc(-c2nc(CS(=O)c3ccc(C)cc3)c(C)o2)cc1 (stereo not given)	HTT prom inh inconclusive
c1ccc2occc2c1	none (no result: SKOV3 invasion)
COc1ccc(NC(=O)C2=CC(c3ccco3)=NS(=O)(=O)N2C)cc1OC	none
COc1cc2c(-c3cccc(Cl)c3)nc3c(c(C)nn3-c3ccccc3)c2cc1OC	none (no result: HTT prom inh, HTT-AS promoter, NTMT1 inhibitor)
CCc1ccc(S(=O)(=O)N(C(=O)c2ccncc2)c2ccc3oc(C)c(C(=O)OC)c3c2)cc1	HTT prom inh 13µM
O=C(CCCCn1c(=O)[nH]c2ccsc2c1=O)N1CCN(c2cccc(Cl)c2)CC1	HTT prom inh inconclusive, DRV1 agonist 72
COc1ccc(S(=O)(=O)N(C(=O)c2ccncc2)c2ccc3oc(C)c(C(C)=O)c3c2)cc1	SKOV3 invasion inconclusive, HTT prom inh 14µM
O=C(Nc1ccc(-c2cn3cccnc3n2)cc1)c1cc(Br)ccc1Cl	DRV1 agonist 83
CC(C)COc1ccc(C(=O)Nc2onc3c2CCCC3)cc1	DRV1 agonist 114
FC(F)(F)Oc1ccc(-c2ccc3nnc(C(F)(F)F)n3c2)cc1	none (no result: SKOV3 invasion, HTT prom inh, DRV1 agonist, HTT-AS promoter)
COc1ccc(OC)c(S(=O)(=O)N2CCC(n3c(C)nc4cccnc43)CC2)c1	DRV1 agonist 65 (no result: HTT prom inh, HTT-AS promoter, NTMT1 inhibitor)
COc1ccccc1NC(=O)CSC1=Nc2ccccc2C2=NC(CC(=O)NCCc3ccccc3)C(=O)N12 (stereo not given)	none
CC(=O)c1c(C)oc2ccc(N(C(=O)c3ccncc3)S(=O)(=O)c3ccc(C)cc3C)cc12	HTT prom inh 28µM
COc1cc(CN(C(=O)COc2ccc(Br)cc2)c2ccccn2)cc(OC)c1OC	HTT prom inh 32µM, NTMT1 inhibitor inconclusive
COc1cccc(Cn2ncc3c4sc(S(C)=O)cc4n(C)c3c2=O)c1 (stereo not given)	none (no result: SKOV3 invasion, HTT prom inh, DRV1 agonist, HTT-AS promoter)
COCCNc1ccc(-c2nc(-c3cccc(C)c3)no2)cc1[N+](=O)[O-]	none
CCCC(=O)N(c1ccc2oc(C)c(C(C)=O)c2c1)S(=O)(=O)c1ccc(C)cc1	none
CCc1ccc(N2C(=O)CS(=O)(=O)C23C(=O)N(Cc2ccccc2)c2ccccc23)cc1 (stereo not given)	HTT prom inh inconclusive
CCCOc1ccc(/C=C/C(=O)Nc2sc(C)c(C)c2C(=O)OCC)cc1OC	NTMT1 inhibitor 79µM
Cc1oc(-c2ccc(C(=O)N(C)Cc3ccccc3)cc2)nc1CN1CCc2ccccc21	HTT prom inh 8.9µM
Cc1c(Cl)cccc1NC(=O)c1cc(-c2ccc3c(c2)OCO3)on1	none (no result: HTT prom inh, HTT-AS promoter, NTMT1 inhibitor)
COc1cc(C(=O)O)ccc1NC(=O)[C@@H]1N[C@@H](CC(C)(C)C)[C@](C#N)(c2ccc(Cl)cc2F)[C@H]1c1cccc(Cl)c1F	NTMT1 inhibitor 11µM (no result: SKOV3 invasion, HTT prom inh, DRV1 agonist, HTT-AS promoter)
Cc1oc2ncnc(N3CCOCC3)c2c1C(=O)N(Cc1ccccc1)C(C)C	NTMT1 inhibitor inconclusive
COCCCNC(=O)c1ccc(Cn2c(=O)c3ccccc3n(CC(=O)Nc3ccc(C)cc3C)c2=O)cc1	NTMT1 inhibitor inconclusive
Cc1ccc(NC(=O)c2ccc(C)c(S(=O)(=O)N3CCCCCC3)c2)cc1	HTT prom inh inconclusive
C=C(C)Cn1c(=O)c2c(nc3n2CCN3c2cc(C)cc(C)c2)n(C)c1=O	NTMT1 inhibitor inconclusive
CCCCN(C)CC(O)Cn1cc(/C=C/C(=O)c2ccc(Br)cc2)c2ccccc21 (stereo not given)	SKOV3 invasion inconclusive, DRV1 agonist 74
COc1cccc2sc(N3CCN(C(=O)CCS(=O)(=O)c4ccc(F)cc4)CC3)nc12	HTT prom inh 22µM, DRV1 agonist inconclusive
